Reference: PubChem BioAssay (EPA / NIEHS)
Activity calls are given as the source filed them. Rule for the calls: active = hit-call score of the fitted dose curve at least 0.9, where 1 is the maximum; inactive = score below 0.9.

Legend:
[1] = read-out: Transforming growth factor beta 1 (TGFb1), TGFB1 (gene 7040); assay: BSK_KF3CT_TGFb1: BioMAP Diversity Plus: KF3CT Assay for Transforming growth factor beta 1 (TGFb1) Biomarker Activity (AID 2283072); details: primary human keratinocytes with fibroblasts; actives raise or lower the signal
How it was run: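 Signal changes in either direction, relative to DMSO, define activity here. TGF-b1 is read by ELISA from a human keratinocyte-fibroblast co-culture 24 h post-dose.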

[2] = read-out: C-C motif chemokine 2 (Homo sapiens) (UniProt P13500); assay: BSK_KF3CT_MCP1: BioMAP Diversity Plus: KF3CT Assay for Monocyte Chemoattractant Protein 1 (MCP1/CCL2) Biomarker Activity (AID 2283073); details: primary human keratinocytes with fibroblasts; actives raise or lower the signal
How it was run: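 KF3CT skin co-culture (keratinocytes/foreskin fibroblasts), 24 h post-dose; MCP-1 by ELISA; gain/loss of signal fit bidirectionally vs DMSO baseline.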

[3] = read-out: Matrix Metallopeptidase 9 (MMP9), MMP9 (gene 4318); assay: BSK_KF3CT_MMP9: BioMAP Diversity Plus: KF3CT Assay for Matrix Metallopeptidase 9 (MMP9) Biomarker Activity (AID 2283074); details: primary human keratinocytes with fibroblasts; actives raise or lower the signal;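 for AC50: MMP9 protein level quantified by ELISA in the co-culture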
How it was run: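 Keratinocyte plus foreskin fibroblast human primary skin co-culture was dosed with chemical and MMP-9 was quantified by ELISA 24 h later. Bidirectional curve fitting used DMSO as negative control and activity baseline.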

[4] = read-out: urokinase plasminogen activator (uPA), PLAU (gene 5328); assay: BSK_KF3CT_uPA: BioMAP Diversity Plus: KF3CT Assay for urokinase plasminogen activator (uPA) Biomarker Activity (AID 2283075); details: primary human keratinocytes with fibroblasts; actives raise or lower the signal
How it was run: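 Human keratinocyte plus foreskin fibroblast primary co-culture exposed to chemical for 24 h. uPA levels were quantified by ELISA, and activity was fitted bidirectionally against a DMSO negative-control baseline.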

CD40, CD40 (gene 958) [5] = assay: BSK_LPS_CD40: BioMAP Diversity Plus: LPS Assay for CD40 Biomarker Activity (AID 2283076); details: primary human HUVEC with PBMC; actives raise or lower the signal
How it was run: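 ELISA readout of CD40 in HUVEC/PBMC co-culture (BSK_LPS system), 24 h post-dosing; bidirectional curve fit, DMSO baseline; parallel SRB total-protein staining for cytotoxicity.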

[6] = read-out: E-selectin (Homo sapiens) (UniProt P16581); assay: BSK_LPS_Eselectin: BioMAP Diversity Plus: LPS Assay for Eselectin Biomarker Activity (AID 2283077); details: primary human HUVEC with PBMC; actives raise or lower the signal
How it was run: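 ELISA readout of E-selectin, 24 h post-dose, HUVEC + PBMC co-culture (LPS system). Gain or loss of signal vs DMSO baseline, bidirectional fit.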

[7] = read-out: Interleukin-8 (IL8), CXCL8 (gene 3576); assay: BSK_LPS_IL8: BioMAP Diversity Plus: LPS Assay for Interleukin-8 (IL8) Biomarker Activity (AID 2283078); details: primary human HUVEC with PBMC; actives raise or lower the signal
How it was run: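 HUVEC + PBMC co-culture, LPS-activated; test chemicals dosed, IL-8 read by ELISA at 24 h. Bidirectional curve fit vs DMSO baseline (gain or loss of signal).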

[8] = BSK_LPS_SRB: Viability Assessment in the BioMAP Diversity Plus: LPS Assay (AID 2283079); details: primary human HUVEC with PBMC;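 note: total protein by sulforhodamine B absorbance as a cytotoxicity measure; measured one day after compound addition; fitted in both directions against DMSO so loss or gain of signal counts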
How it was run: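 HUVEC + PBMC co-culture, LPS-stimulated; compound 24 h. 10% TCA fix, 0.1% SRB stain, A560. Bidirectional fit vs DMSO.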

[9] = read-out: Interleukin-1 alpha (IL1a), IL1A (gene 3552); assay: BSK_LPS_IL1a: BioMAP Diversity Plus: LPS Assay for Interleukin-1 alpha (IL1a) Biomarker Activity (AID 2283080); details: primary human HUVEC with PBMC; actives raise or lower the signal
How it was run: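 HUVEC/PBMC co-culture, LPS system; 24 h after dosing; IL-1a by ELISA; gain or loss of signal fitted bidirectionally vs DMSO baseline.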

[10] = read-out: Monocyte Chemoattractant Protein-1 (MCP1), CCL2 (gene 6347); assay: BSK_LPS_MCP1: BioMAP Diversity Plus: LPS Assay for Monocyte Chemoattractant Protein-1 (MCP1) Biomarker Activity (AID 2283081); details: primary human HUVEC with PBMC; actives raise or lower the signal;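 for AC50: secreted MCP-1 protein quantified by ELISA in culture supernatant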
How it was run: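 ELISA read-out of MCP-1 after 24 h chemical dosing of a human umbilical vein endothelial cell/peripheral blood mononuclear cell co-culture stimulated with LPS. Gain or loss of signal fitted relative to DMSO controls.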

[11] = BSK_LPS_PGE2: BioMAP Diversity Plus: LPS Assay for Prostaglandin E2 (PGE2) Biomarker Activity (AID 2283082); details: primary human HUVEC with PBMC; actives raise or lower the signal
How it was run: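 Endpoint derived from bidirectional curve fitting versus DMSO of ELISA-measured PGE2 in LPS-stimulated human primary vascular co-culture (HUVEC with PBMC) harvested at 24 h.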

[12] = read-out: Macrophage colony-stimulating factor (MCSF), CSF1 (gene 1435); assay: BSK_LPS_MCSF: BioMAP Diversity Plus: LPS Assay for Macrophage colony-stimulating factor (MCSF) Biomarker Activity (AID 2283083); details: primary human HUVEC with PBMC; actives raise or lower the signal
How it was run: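 HUVEC + PBMC co-culture (human primary), 24 h post-dose; M-CSF by ELISA; gain/loss of signal fitted bidirectionally vs DMSO baseline.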

[13] = read-out: Tissue Factor, F3 (gene 2152); assay: BSK_LPS_TissueFactor: BioMAP Diversity Plus: LPS Assay for Tissue Factor Biomarker Activity (AID 2283084); details: primary human HUVEC with PBMC; actives raise or lower the signal
How it was run: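 HUVEC/PBMC co-culture, LPS-activated; CD142 ELISA read 24 h post-dose; bidirectional curve fit vs DMSO negative control.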

[14] = read-out: Tumor necrosis factor (Homo sapiens) (UniProt P01375); assay: BSK_LPS_TNFa: BioMAP Diversity Plus: LPS Assay for Tumour Necrosis Factor alpha (TNFa) Biomarker Activity (AID 2283085); details: primary human HUVEC with PBMC; actives raise or lower the signal
How it was run: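 Primary human vascular co-culture of HUVEC and PBMC; TNFa ELISA 24 h after treatment, analysed as increase or decrease relative to DMSO control.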

[15] = read-out: Vascular cell adhesion molecule 1 (VCAM1), VCAM1 (gene 7412); assay: BSK_LPS_VCAM1: BioMAP Diversity Plus: LPS Assay for Vascular cell adhesion molecule 1 (VCAM1) Biomarker Activity (AID 2283086); details: primary human HUVEC with PBMC; actives raise or lower the signal
How it was run: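 Primary human vascular co-culture (umbilical vein endothelium plus PBMC) stimulated with LPS received chemical; 24 h later VCAM-1 was read by ELISA. Overt cytotoxicity was assessed by sulforhodamine B staining of parallel cultures at the same time point.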

CD38, CD38 (gene 952) = assay: BSK_SAg_CD38: BioMAP Diversity Plus: SAg Assay for CD38 Biomarker Activity (AID 2283087); details: primary human HUVEC with PBMC; actives raise or lower the signal
How it was run: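 Fluorescence ELISA of cell-surface CD38 served as the read-out, with either increase or decrease fitted against DMSO controls. Cells were a human umbilical vein endothelium plus PBMC co-culture under SEB/TSST-1 stimulation, measured 24 h after dosing.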

CD40, CD40 (gene 958) [16] = assay: BSK_SAg_CD40: BioMAP Diversity Plus: SAg Assay for CD40 Biomarker Activity (AID 2283088); details: primary human HUVEC with PBMC; actives raise or lower the signal
How it was run: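 HUVEC/PBMC co-culture, 24 h post-dose; CD40 by ELISA, fluorescence intensity; bidirectional fit vs DMSO negative control.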

CD69, CD69 (gene 969) = assay: BSK_SAg_CD69: BioMAP Diversity Plus: SAg Assay for CD69 Biomarker Activity (AID 2283089); details: primary human HUVEC with PBMC; actives raise or lower the signal;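 for AC50: cell surface CD69 protein quantified by ELISA with fluorescence detection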
How it was run: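 Values derive from bidirectional fitting relative to DMSO vehicle. Cells: umbilical vein endothelium plus peripheral blood mononuclear cells, treated 24 h before fluorescent ELISA for CD69.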

[17] = read-out: Monocyte Chemoattractant Protein-1 (MCP1), CCL2 (gene 6347); assay: BSK_SAg_MCP1: BioMAP Diversity Plus: SAg Assay for Monocyte Chemoattractant Protein-1 (MCP1) Biomarker Activity (AID 2283090); details: primary human HUVEC with PBMC; actives raise or lower the signal
How it was run: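 MCP-1 levels in the endothelial–PBMC SAg co-culture were quantified by ELISA at 24 h post-dosing; both increases and decreases versus DMSO scored. Cytotoxicity monitored by SRB total protein in parallel cultures.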

[18] = read-out: E-selectin (Homo sapiens) (UniProt P16581); assay: BSK_SAg_Eselectin: BioMAP Diversity Plus: SAg Assay for Eselectin Biomarker Activity (AID 2283091); details: primary human HUVEC with PBMC; actives raise or lower the signal
How it was run: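 E-selectin ELISA readout at 24 h post-dosing in human umbilical vein endothelial cell/PBMC co-culture; gain or loss of signal fitted relative to DMSO baseline.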

Measured: AC50

Chain of E-selectin (Homo sapiens) (P16581 whole entry, looked up): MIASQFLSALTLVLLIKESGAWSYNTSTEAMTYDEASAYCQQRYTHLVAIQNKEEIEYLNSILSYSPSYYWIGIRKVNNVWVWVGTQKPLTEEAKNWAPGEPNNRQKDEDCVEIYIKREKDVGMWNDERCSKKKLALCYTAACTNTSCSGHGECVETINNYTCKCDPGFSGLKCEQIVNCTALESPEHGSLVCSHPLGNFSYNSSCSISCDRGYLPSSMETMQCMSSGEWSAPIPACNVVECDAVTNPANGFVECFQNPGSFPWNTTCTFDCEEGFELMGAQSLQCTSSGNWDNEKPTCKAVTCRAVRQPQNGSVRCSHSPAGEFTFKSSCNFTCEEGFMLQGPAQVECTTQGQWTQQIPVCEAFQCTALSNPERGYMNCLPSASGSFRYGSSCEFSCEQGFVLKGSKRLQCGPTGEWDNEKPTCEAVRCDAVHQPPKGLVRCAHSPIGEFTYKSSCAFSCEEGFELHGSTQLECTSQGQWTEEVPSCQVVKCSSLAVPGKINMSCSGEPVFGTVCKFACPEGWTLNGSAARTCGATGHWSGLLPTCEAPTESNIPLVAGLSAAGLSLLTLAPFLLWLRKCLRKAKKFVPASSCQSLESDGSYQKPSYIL
Chain of Tumor necrosis factor (Homo sapiens) (P01375 whole entry, looked up): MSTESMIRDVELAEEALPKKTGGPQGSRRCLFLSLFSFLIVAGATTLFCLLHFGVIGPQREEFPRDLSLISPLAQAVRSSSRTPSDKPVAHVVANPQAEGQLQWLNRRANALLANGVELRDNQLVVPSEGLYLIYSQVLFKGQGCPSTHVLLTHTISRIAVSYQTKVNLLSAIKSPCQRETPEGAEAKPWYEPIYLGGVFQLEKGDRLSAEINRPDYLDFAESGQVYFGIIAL

O=c1oc2ccccc2c(O)c1C(CC(O)c1ccc(-c2ccc(Br)cc2)cc1)c1ccccc1 (stereo not given)
inactive: [9] | [11] | [14]
active: [1] 5.23 µM | [2] 10 µM | [3] 19.1 µM | [4] 5.28 µM | CD40, CD40 (gene 958) [5] 13 µM | [6] 14.3 µM | [7] 0.0502 µM | [8] 12.4 µM | [10] 19.1 µM | [12] 12.8 µM | [13] 19.1 µM | [15] 14.1 µM | CD38, CD38 (gene 952) 23 µM | CD40, CD40 (gene 958) [16] 14.1 µM | CD69, CD69 (gene 969) 19.1 µM | [17] 22.6 µM | [18] 28.6 µM

CCOP(=S)(OCC)OP(=S)(OCC)OCC
active: [15] 20 µM | CD38, CD38 (gene 952) 31.8 µM | CD69, CD69 (gene 969) 30.1 µM | [18] 35.4 µM
inactive: all other assays above

CCOP(=O)(OCC)SCCSCC
inactive: all assays above
